From PubChem BioAssay (NCATS)
Records with an inconclusive call do not appear. A call without a number means that no potency is given here. Active and inactive are the calls of the source. Unless noted, calls come from the whole dose curve; as a rule, active = well fitted curve in the direction sought with a large enough effect; inconclusive = small, poorly fitted or top-dose-only effect, or another doubt; inactive = no such curve, though single readings can be large; an effect the other way counts as inactive or inconclusive.

Legend:
[1] = Nrf2 qHTS screen for inhibitors: Validation (AID 493153; active = well fitted inhibition curve with a large enough effect in the main read-out, with a control signal flat, not every such curve was filed as active; note: potency is the fitted concentration of half-maximal effect); details: Potency: luciferase luminescence; viability change: measured here: cytotoxicity max response
Method in brief: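 A549 cells carrying an ARE-driven firefly luciferase reporter, in 5% FBS OPTI-MEM, were treated with compounds in concentration-response for 18-24 h at 37°C. Viability was read by CellTiter-Fluor fluorescence, then Nrf2 activity by luciferase luminescence.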

[2] = qHTS for Inhibitors of Cell Surface uPA Generation: Validation Assay (AID 493164);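 note: RAW 264.7 macrophage cells exposed to compound for 18 h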
Method in brief: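 RAW 264.7, 4000 cells/well, o/n plating; cpd 7-pt 1:5 dilution 2.45 nM–38.3 uM final; 18 h, 37 C/5% CO2; ATP-Lite, 5 s luminescence exposure.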

[3] = molecular target: Galactokinase (Homo sapiens) (UniProt P51570); test: qHTS Validation Assay for Inhibitors of Human Galactokinase (GALK) (AID 493189); note: potency is the fitted concentration of half-maximal effect
Sequence of Galactokinase (Homo sapiens) (P51570 whole entry, looked up): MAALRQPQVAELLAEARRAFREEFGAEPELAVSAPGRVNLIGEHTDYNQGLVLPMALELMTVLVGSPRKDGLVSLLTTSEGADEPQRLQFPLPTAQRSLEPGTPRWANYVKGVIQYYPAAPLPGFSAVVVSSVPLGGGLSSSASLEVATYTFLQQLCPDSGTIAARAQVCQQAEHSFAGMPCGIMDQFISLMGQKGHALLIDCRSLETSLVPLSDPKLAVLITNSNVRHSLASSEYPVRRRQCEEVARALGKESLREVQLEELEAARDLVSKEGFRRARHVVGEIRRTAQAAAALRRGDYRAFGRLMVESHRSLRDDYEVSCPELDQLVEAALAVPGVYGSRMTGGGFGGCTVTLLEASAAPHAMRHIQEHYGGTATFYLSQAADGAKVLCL
Method in brief: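 Luminescence from leftover ATP (Kinase-Glo Plus, 10 min) served as read-out after a 1 h room-temperature reaction of 5 nM GALK, 100 uM galactose and 35 uM ATP at pH8.0.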

[4] = Validation screen for small molecules that induce DNA re-replication in SW480 colon adenocarcinoma cells (AID 504364)
Method in brief: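 SW480 cells seeded at 250 per well were exposed to compound or DMSO for 48 hr at 37 C, 5% CO2, then stained with Hoechst for 40 min. DNA content per nucleus was imaged (405 nm ex, 500-530 nm em).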

[5] = molecular target: phosphoglycerate mutase (Leishmania major) (UniProt Q4Q090); test: qHTS Validation Assay to Find Inhibitors of Phosphoglycerate Mutase (AID 504548); details: Potency: inhibition qHTS; note: series mostly up to about 58 µM
Sequence of phosphoglycerate mutase (Leishmania major) (Q4Q090 1-553): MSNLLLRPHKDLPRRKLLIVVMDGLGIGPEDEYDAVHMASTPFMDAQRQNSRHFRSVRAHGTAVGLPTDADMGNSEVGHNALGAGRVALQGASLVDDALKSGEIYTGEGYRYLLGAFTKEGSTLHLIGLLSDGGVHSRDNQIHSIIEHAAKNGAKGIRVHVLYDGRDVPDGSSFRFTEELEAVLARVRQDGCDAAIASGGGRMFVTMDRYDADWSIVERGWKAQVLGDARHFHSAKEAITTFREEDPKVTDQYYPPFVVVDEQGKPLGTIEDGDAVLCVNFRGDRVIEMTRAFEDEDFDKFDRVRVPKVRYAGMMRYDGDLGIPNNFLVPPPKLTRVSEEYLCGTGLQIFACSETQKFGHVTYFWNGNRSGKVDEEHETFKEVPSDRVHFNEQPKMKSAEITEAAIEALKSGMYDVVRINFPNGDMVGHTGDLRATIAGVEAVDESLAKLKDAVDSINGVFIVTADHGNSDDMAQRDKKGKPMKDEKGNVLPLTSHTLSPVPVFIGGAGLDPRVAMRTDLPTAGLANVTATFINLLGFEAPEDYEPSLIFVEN
Method in brief: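 Lm PGAM at 1.25 nM final with substrate in 100 mM TEA pH 7.6, 5 mM MgCl2, 0.01% Tween-20; 45 min at room temperature. Kinase-GloPlus added, 10 min, end-point luminescence read.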

[6] = molecular target: Ubiquitin carboxyl-terminal hydrolase 1 (Homo sapiens) (UniProt O94782); test: Inhibitors of USP1/UAF1: Pilot qHTS (AID 504865); note: nearly all actives have a fitted effect of over 35% in size; note: potency is the fitted concentration of half-maximal effect
Sequence of Ubiquitin carboxyl-terminal hydrolase 1 (Homo sapiens) (O94782 whole entry, looked up): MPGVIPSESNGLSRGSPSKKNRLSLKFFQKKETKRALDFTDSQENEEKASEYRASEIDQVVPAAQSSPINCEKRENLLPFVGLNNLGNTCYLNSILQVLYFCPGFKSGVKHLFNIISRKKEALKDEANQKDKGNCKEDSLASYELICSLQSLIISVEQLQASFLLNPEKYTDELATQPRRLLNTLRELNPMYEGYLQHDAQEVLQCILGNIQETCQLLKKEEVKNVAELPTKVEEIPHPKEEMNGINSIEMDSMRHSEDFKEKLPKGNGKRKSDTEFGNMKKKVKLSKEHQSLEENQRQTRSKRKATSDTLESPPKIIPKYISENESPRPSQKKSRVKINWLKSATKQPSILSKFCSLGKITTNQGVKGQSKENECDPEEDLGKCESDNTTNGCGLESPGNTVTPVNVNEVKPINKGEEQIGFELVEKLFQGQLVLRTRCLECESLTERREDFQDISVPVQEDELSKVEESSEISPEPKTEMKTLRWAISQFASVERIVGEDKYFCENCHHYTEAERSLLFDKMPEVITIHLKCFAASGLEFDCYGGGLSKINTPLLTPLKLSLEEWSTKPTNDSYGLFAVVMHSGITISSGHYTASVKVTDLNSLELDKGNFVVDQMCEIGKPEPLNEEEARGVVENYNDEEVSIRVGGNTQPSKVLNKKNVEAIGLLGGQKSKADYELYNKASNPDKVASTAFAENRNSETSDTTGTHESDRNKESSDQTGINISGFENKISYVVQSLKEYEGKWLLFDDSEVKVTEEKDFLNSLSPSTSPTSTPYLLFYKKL
Method in brief: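 1nM USP1/UAF1 + cpd, 15 min RT; start w/ Ub-Rho 150nM final; kinetic FL 480/540 nm, 6 reads q60 s. Buffer 50mM HEPES pH 7.8, 0.5mM EDTA, 1mM TCEP, 0.01% Tween-20, 0.1 mg/ml BSA.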

[7] = qHTS for Inhibitors of ATXN expression: Validation of Cytotoxic Assay (AID 588349)
Method in brief: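 HEK293 cells were dosed with titrated compounds for 72 hr at 37 degrees C. Viability was read by CellTiter Glo luminescence, with intracellular ATP as the marker of cell survival.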

[8] = qHTS for Inhibitors of ATXN expression: Validation (AID 588378); note: series mostly up to about 57 µM; nearly all actives have a fitted effect of over 75% in size
Method in brief: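 Cells: HEK293-ATXN2-FFLuc, phenol-red free DMEM, 2 h attachment. Compound pin-transfer, 24 h, 37 degrees C, 5% CO2. CellTiter-Fluor 30 min, Ex405/Em525; Bright-Glo 5 min, luminescence 2 s exposure.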

[9] = molecular target: Peptidyl-prolyl cis-trans isomerase NIMA-interacting 1 (Homo sapiens) (UniProt Q13526); test: qHTS Validation Assay to Find Inhibitors of Pin1 (AID 504536; active = well fitted inhibition curve with a large enough effect in the polarisation, with a control signal flat, not every such curve was filed as active; the % refers to the polarisation; note: potency is the fitted concentration of half-maximal effect)
Sequence of Peptidyl-prolyl cis-trans isomerase NIMA-interacting 1 (Homo sapiens) (Q13526 whole entry, looked up): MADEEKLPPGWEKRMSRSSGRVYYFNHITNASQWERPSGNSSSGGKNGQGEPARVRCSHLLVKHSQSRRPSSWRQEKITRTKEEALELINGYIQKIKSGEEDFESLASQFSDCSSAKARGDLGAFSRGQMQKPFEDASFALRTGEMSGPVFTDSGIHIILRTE
Method in brief: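 Fluorescence polarization competition: compounds (titration) displace HiFluor-488-labeled Pin1-1b peptide from Pin1 (0.3 uM final) in pH 7.5 HEPES buffer with DTT, 10 min at room temperature; %Activity normalized to no-enzyme wells, curves fitted.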

[10] = molecular target: Phosphoglycerate kinase, glycosomal (Trypanosoma brucei brucei) (UniProt P07378); test: qHTS Validation Assay to Find Inhibitors of Phosphoglycerate Kinase (AID 504547); note: potency is the fitted concentration of half-maximal effect
Sequence of Phosphoglycerate kinase, glycosomal (Trypanosoma brucei brucei) (P07378 whole entry, looked up): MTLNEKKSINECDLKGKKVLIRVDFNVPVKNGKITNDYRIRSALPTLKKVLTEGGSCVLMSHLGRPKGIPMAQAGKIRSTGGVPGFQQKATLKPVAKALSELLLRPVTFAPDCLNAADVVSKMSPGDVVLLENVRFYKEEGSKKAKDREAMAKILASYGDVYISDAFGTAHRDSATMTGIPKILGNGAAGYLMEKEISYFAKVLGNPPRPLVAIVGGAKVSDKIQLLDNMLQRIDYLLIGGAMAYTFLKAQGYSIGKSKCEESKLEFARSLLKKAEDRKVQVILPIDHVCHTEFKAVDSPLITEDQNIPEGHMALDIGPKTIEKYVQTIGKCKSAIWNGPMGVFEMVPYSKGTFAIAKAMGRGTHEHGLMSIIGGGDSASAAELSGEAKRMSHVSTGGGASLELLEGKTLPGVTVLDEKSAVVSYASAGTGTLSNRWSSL
Method in brief: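 Inhibition of the enzyme is judged by a Kinase-Glo Plus luminescent signal following a one-hour incubation at room temperature. Because 1,3-BPG is unstable, it is made in situ by GAPDH at 100nM final; no-PGK wells define the baseline.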

[11] = molecular target: DNA dC->dU-editing enzyme APOBEC-3G (Homo sapiens) (UniProt Q9HC16); test: qHTS for inhibitors of Vif-A3G interactions: Validation (AID 588379)
Sequence of DNA dC->dU-editing enzyme APOBEC-3G (Homo sapiens) (Q9HC16 whole entry, looked up): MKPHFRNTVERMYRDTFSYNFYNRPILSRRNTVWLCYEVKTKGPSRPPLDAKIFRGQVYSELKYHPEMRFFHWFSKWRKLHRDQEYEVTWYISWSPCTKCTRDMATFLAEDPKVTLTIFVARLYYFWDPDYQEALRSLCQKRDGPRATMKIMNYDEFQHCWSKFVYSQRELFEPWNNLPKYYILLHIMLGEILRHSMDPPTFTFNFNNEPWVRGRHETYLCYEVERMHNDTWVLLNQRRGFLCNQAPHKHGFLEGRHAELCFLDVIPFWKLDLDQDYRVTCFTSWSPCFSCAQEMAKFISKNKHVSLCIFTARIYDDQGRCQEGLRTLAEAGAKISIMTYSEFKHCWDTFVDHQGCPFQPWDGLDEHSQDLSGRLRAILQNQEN
Method in brief: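 HeLa cells stably expressing Vif and A3G-eYFP, 700 cells/well, incubated overnight at 37 deg C, then exposed to compound overnight at 37 deg C. Inhibition of Vif-mediated degradation read as increased yellow fluorescence (Ex 488/Em 500-530) by laser-scanning cytometry.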

Structure (SMILES) | Potency [1] | viability change [1] | outcome [2] | Potency [3] | Potency [4] | Potency [5] | Potency [6] | Potency [7] | Potency [8] | Potency [9] | Potency [10] | Potency [11]
CC(N)(C(=O)O)c1ccc(C(=O)O)cc1 (configuration not stated) | inactive | 1.94% | inactive | inactive | inactive | inactive | inactive | inactive | inactive | – | – | –
Cc1ccccc1/C=C/C1=NCCN1 | inactive | -20.2% | inactive | inactive | – | inactive | inactive | – | – | inactive | inactive | –
CCCCCCC/C=C\CCCCCCCCC(=O)O | inactive | 3.91% | inactive | inactive | inactive | inactive | – | inactive | inactive | – | inactive | –
CC(=O)O[C@H]1CC2(C)[C@@H](C[C@@H](O)[C@H]3[C@@]4(C)CC[C@@H](O)[C@@H](C)[C@@H]4CC[C@@]32C)C1=C(CCC=C(C)C)C(=O)O (some centres not stated) | inactive | -4.76% | inactive | inactive | – | inactive | inactive | inactive | inactive | inactive | inactive | –
C[C@H](NC(=O)/C(C#N)=C/c1ccc(O)c(O)c1)c1ccccc1 | inactive | -7.12% | inactive | inactive | – | inactive | inactive | – | – | inactive | inactive | –
O=C(O)c1cc2cc(F)ccc2[nH]1 | inactive | 4.46% | inactive | inactive | – | inactive | inactive | inactive | inactive | inactive | inactive | –
O=C(O)/C(=C/c1c(C(=O)O)[nH]c2cc(Cl)cc(Cl)c12)c1ccccc1 | inactive | 4.57% | inactive | inactive | – | inactive | inactive | inactive | inactive | inactive | inactive | –
N[C@H](C(=O)O)c1cc(O)cc(O)c1 | inactive | 13.1% | inactive | inactive | inactive | inactive | inactive | inactive | inactive | – | inactive | inactive
[Li+] | inactive | 6.42% | inactive | inactive | – | inactive | inactive | inactive | inactive | inactive | inactive | –
O=C(O)C1CN(CCCP(=O)(O)O)CCN1 (configuration not stated) | inactive | 8.53% | inactive | inactive | – | inactive | inactive | inactive | inactive | – | inactive | –
Cc1nc(N=Nc2ccc(S(=O)(=O)O)cc2S(=O)(=O)O)c(COP(=O)(O)O)c(C=O)c1O | inactive | -3.73% | inactive | inactive | – | inactive | inactive | inactive | inactive | – | – | inactive
c1ccc(C(NCc2cccnc2)(c2ccccc2)c2ccccc2)cc1 | inactive | 7.92% | inactive | – | – | inactive | – | – | – | inactive | inactive | –
O=C(O)C1=CC(=C(c2ccc(O)c(C(=O)O)c2)c2ccc(O)c(C(=O)O)c2)C=CC1=O | inactive | -5.86% | inactive | 14.1 µM (active) | – | – | – | inactive | inactive | 0.675 µM (active) | 0.0757 µM (active) | –
O=C(O)C1=CCCNC1 | inactive | 5.73% | inactive | inactive | – | inactive | inactive | inactive | – | inactive | inactive | inactive
Nc1ccc(CCNc2ncnc3c2ncn3C2OC(CO)C(O)C2O)cc1 (configuration not stated) | inactive | 5.22% | inactive | inactive | – | – | inactive | inactive | inactive | inactive | inactive | –
Cc1nc2n(c(=O)c1CCN1CCC(c3noc4cc(F)ccc34)CC1)CCCC2O (configuration not stated) | inactive | 3.12% | inactive | – | – | inactive | inactive | inactive | – | inactive | inactive | –
CCCn1c(=O)c2c(ncn2C)n(CCC)c1=O | inactive | 3.43% | inactive | inactive | – | inactive | inactive | inactive | inactive | inactive | – | –
C=C(C)C1CC=C(C(=O)O)CC1 (configuration not stated) | inactive | 1.77% | inactive | inactive | – | inactive | – | inactive | inactive | inactive | inactive | –
CC(C)(C)c1ccc(/C=C/C(=O)Nc2ccc3c(c2)OCCO3)cc1 | 10.3 µM (active) | -12.9% | inactive | – | – | – | – | – | – | inactive | inactive | –
O=C(O)C1=CCCN(CCON=C(c2ccccc2)c2ccccc2)C1 | inactive | 4.51% | inactive | inactive | – | inactive | inactive | inactive | – | inactive | inactive | inactive
O=C1Cc2c([nH]c3ccc(Br)cc23)-c2ccccc2N1 | inactive | 3.96% | inactive | inactive | – | inactive | inactive | – | – | – | inactive | –
CN1CCN(c2nc3cc(C(F)(F)F)ccc3n3cccc23)CC1 | inactive | 3.07% | inactive | inactive | – | inactive | inactive | – | – | inactive | inactive | inactive
CC(=O)N[C@@H](Cc1c[nH]c2ccccc12)C(=O)OCc1cc(C(F)(F)F)cc(C(F)(F)F)c1 | inactive | 0.548% | inactive | inactive | – | – | 20 µM (active) | inactive | inactive | inactive | inactive | inactive
N[C@H](C(=O)O)[C@H](Cc1ccccc1)C(=O)O | inactive | -3.91% | inactive | – | – | inactive | inactive | inactive | inactive | inactive | inactive | –
